Pf growth 48h – Primary qHTS for delayed death inhibitors of the malarial parasite plastid, 48 hour incubation; P. falciparum luciferase growth in erythrocytes, 48 h; Potency, µM (doses to about 28.7 µM), without a hit: at the highest dose activity change, negative = inhibition, most hits filed as inhibitors; 310,000 tested, 5.9% active; AID 504832, 2011; also: potency is read from the fitted curve at half-maximal effect
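First compound was added to culture medium, then infected red cells at 0.1% parasitemia and 2% hematocrit (final). After incubation at 37 C under 5% CO2, luciferase detection reagent was dispensed and light output recorded.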
HCV inhibitor – qHTS Assay for Inhibitors of Hepatitis C Virus (HCV). 340,000 tested, 3.4% active. Huh7.5.1 HCVcc-Cre infection, luciferase reporter, 44 h. Potency, µM (titrated, usually from 41.8 µM), without a hit: top-dose activity change, negative = inhibition, hits mostly inhibitors; also: potency is read from the fitted curve at half-maximal effect
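Compounds are dispensed onto cells plated 4 h earlier at 1,000 per well, with HCVcc-Cre virus (about 0.5 moi) added next. Following 44 h of culture, luminescent signal is measured for 15 sec after 15 min with substrate at room temperature.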
HCMV inh – qHTS Assay for inhibitors of the human cytomegalovirus (HCMV) | HFF cells, HCMV-luciferase reporter, 72 h; active compounds read low | activity change, negative = inhibition, % at 57.5 µM | 410,000 tested, 4.5% active | AID 1259415, 2018; in the data active = activity change below about -60%; inconclusive = no clear call, values can overlap the other calls; inactive = above about -39%
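Screen run at 2 compound doses on HFFs infected with reporter HCMV, MOI 1 PFU/cell. Luciferase activity from cell lysates at 72 h post infection gave inhibition relative to buffer-only and Salinomycin wells.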
Pf growth 96h – Primary qHTS for delayed death inhibitors of the malarial parasite plastid, 96 hour incubation. P. falciparum luciferase reporter growth, 96 h. Potency, µM (series often up to 28.7 µM), without a hit: top-dose activity change, negative = inhibition, most hits filed as inhibitors. 320,000 tested, 6.9% active. AID 504834, 2011; also: potency is read from the fitted curve at half-maximal effect
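Erythrocytes infected with luciferase-expressing P. falciparum were dispensed at 2% hematocrit and 0.05% parasitemia (final), then incubated with compounds 96 hours at 37 C in 5% CO2. Luminescence after detection reagent addition reported growth.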
The depositor's hits bear a star; ? = inconclusive; · = not tested or not shown; ! = a repeat was not active; [ ] = dose if it differs, or a comment. An excerpt weighted towards active compounds, which were near 13% of everything screened. Unless noted, calls follow the shape of the dose curve; as a rule, active = well fitted inhibition curve with a large enough effect; inconclusive = small, poorly fitted or top-dose-only effect, or another doubt; inactive = no such curve, though single readings can be large or run the other way. % is scaled to controls: 0 for no effect and ±100 for the full control effect.

SMILES	Pf growth 48h	HCV inhibitor	HCMV inh	Pf growth 96h
O=[N+]([O-])c1c(Nc2ccccc2O)cc(Cl)c2nonc12	12µM*	11µM*	-97*	2%
CC1C(c2ccccc2)N(C)C(c2ccccc2)CC1(O)c1ccccc1 (stereo unspecified)	60%	19%	-39	·
COc1ccc(CNC(=O)Cn2ccc3cc(S(=O)(=O)N4CCCCC4)ccc32)cc1OC	·	·	-3	·
COc1ccc(-c2cc(C(F)(F)F)n3nc(C(=O)OC(C)C)cc3n2)cc1	·	·	8	·
Cc1ccc(NC(=O)CN2C=NS(=O)(=O)c3ccccc32)cc1	·	·	-1	·
CCC(C)Sc1cccc(-c2nc3ccc(C)cn3c2NCc2ccccc2)c1 (stereo unspecified)	3.3µM*	4%	13	13µM*
COc1cc2c(cc1OC)C(COc1cc(C)cc(C)c1)N(C(=O)COc1ccccc1)CC2 (stereo unspecified)	·	·	-26	·
O=C(NC1CCCCC1)c1ccc([N+](=O)[O-])o1	10µM*	-12%	·	-10%
O=C(O)c1cc(Nc2cc(Cl)c3nonc3c2[N+](=O)[O-])ccc1O	18%	-5%	31	15%
O=C(CNC(c1ccccc1)c1ccccc1)Nc1ccccc1-c1ccccc1	12µM*	?	-71*	13µM*
CCCCNC(=O)CCCN1C(=O)CCn2nc(-c3cccn3C)cc21	·	·	15	·
Cc1ccc(CNC(=O)c2ccc(CSCc3cccc(C)c3)o2)cc1	·	·	-1	·
COc1ccc(C(c2nnnn2Cc2ccccc2)N2CCC3(CC2)C(=O)NCN3c2ccccc2)cc1 (stereo unspecified)	·	·	0	·
COc1ccc(NC(=O)c2oc3ccccc3c2NC(=O)Cc2cccs2)c(OC)c1	·	·	-26	·
CCOC(=O)c1c(C)oc2ncnc(N3CCN(c4ccccc4)CC3)c12	·	·	-24	·
O=C(Nc1nnc(-c2ccco2)o1)c1ccc([N+](=O)[O-])s1	-23%	8.9µM*	-38	12µM*
CN1C(=O)CSc2ccc(NC(=O)N3CCN(c4ccccn4)CC3)cc21	?	?	-18	-21%
Cc1cc(C)c2oc(=O)cc(CN3CCN(Cc4ccccc4)CC3)c2c1	12µM*	-4%	31	?
COc1ccc(S[C@]2(C(=O)NCC(F)(F)F)CC(=O)N[C@@H]2c2ccc(OC)cc2)cc1	·	·	1	·
COCCn1cc(C(=S)N2CCCCC2)c2ccccc21	-18%	-8%	16	29%
COc1ccc(OC)c(C(=O)C2COC(=O)C2)c1 (stereo unspecified)	10µM*	0%	-25	49%
Cc1ccc(/C(=C\CN2CCCC2)c2ccccn2)cc1	-19%	-11%	24	13µM*!
CC1CCN(C(=S)NC(=O)c2ccco2)CC1	17%	14%	-68*	-1%
C[C@@]12C(=O)N(Cc3ccc(F)cc3)CC(=O)N1[C@H]1c3cc(Cl)ccc3OC[C@@H]1[C@@H]2c1ccccc1	·	?	26	·
CCCCCCCCNC(=O)/C(C#N)=C/c1ccccc1[N+](=O)[O-]	13µM*	-5%	-35	?
SMILES	Pf growth 48h	HCV inhibitor	HCMV inh	Pf growth 96h
O=C(N/N=C/c1ccc([N+](=O)[O-])o1)c1cc2c(ccc3ccccc32)o1	?	?	-72*	?
O=C(Oc1cccc(C(=S)N2CCCCC2)c1)c1ccccc1	25%	21%	21	7.4µM*
CCOC(=O)C1=C(O)/C(=C/c2ccc(-c3ccccc3C(=O)O)o2)SC1=Nc1ccc(C)cc1	?	-2%	-19	0.93µM*
O=C(Nc1ccc(N2CCOCC2)cc1)c1cccnc1	145%	-5%	-13	?
NC[C@@H]1O[C@H](O[C@H]2[C@H](O)[C@H](O[C@@H]3O[C@H](CO)[C@@H](O)[C@H](N)[C@@H]3O)[C@@H](N)C[C@H]2N)[C@@H](O)[C@H](O)[C@@H]1O	5%[12.8 µM]	·	·	10%[12.8 µM]
O=C(Nc1ccc(F)cc1)c1csc(C(O)Cc2ccccc2)n1 (stereo unspecified)	·	·	50	·
COc1cccc(-n2cc(C(=O)Nc3cc(OC)c(OC)c(OC)c3)c3ccccc3c2=O)c1	·	·	61	·
CC(C)(C)c1cc(C(=O)NNC(=O)Nc2cccc(Cl)c2)n(Cc2ccccc2)n1	?	?	-5	9.3µM*

Screening data as filed in PubChem BioAssay.
